Measured values from article PMC12136788.
Substitutions are numbered along the chain they refer to. In all, about 24,000 sequences were measured (“enrichment r”: median about 0.99, highest 2% from about 3.7 on). The entries come from a sample that favours the highest values as a whole.

T1: UNK ZnF1-3 (human, UniProt Q9C0B0 31-174)
T1 sequence: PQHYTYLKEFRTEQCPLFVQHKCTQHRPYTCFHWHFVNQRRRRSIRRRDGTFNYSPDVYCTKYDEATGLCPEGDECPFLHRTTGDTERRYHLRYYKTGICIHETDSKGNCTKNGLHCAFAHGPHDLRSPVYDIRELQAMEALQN

B1: chr1:163112212:163112213:-_ENSG00000143248_ENST00000313961|hu_hu|hu_hu_hu_mus_False|78_88 (ssRNA)
RNA: GGGAGUUCUACAGUCCGACGAUCUUUUAUUAUCAGUAAGAGUGAGUCACAUAGUACAUAAAGUAUUGGAUACAAUAAUCAGGAAACAAACACUAUUGGUCCAGAAUUUAAAACUUUAUGAGCGAAGUGCUGGCACAGGACUUACAACAGAGGAUUGAGCAUCA
B2: chr1:163112212:163112213:-_ENSG00000143248_ENST00000313961|hu_hu|FALSE|FALSE (ssRNA)
RNA: GGGAGUUCUACAGUCCGACGAUCUUUAUUUAUCCAGAAGCAUGAGUCACAUAGUACAUAAAGUAUUGAAUACAAAAUUCUAAAGAUAAACACAAUUUUUCUUGAAUUUAAAAUAUAUGGGAUAAAUGCUUACAAAUGGAUUUACAACAGAGGAUUGAGCAUCA
B3: chr2:61705769:61705770:-_ENSG00000082898_ENST00000401558|hu_hu|motif|central (ssRNA)
RNA: GGGAGUUCUACAGUCCGACGAUCAAAUGGGCAUGAAGUAAAAUUUUUAAAAAUGCCUUAAUUUUCAACUUCAUGCAAACGGAAUAAAGAUGACCAAAACAAAAGCUUAAACAAUGGAAGGAUAUUUCACAGAAAAUUUCUUAUCAACAGAGGAUUGAGCAUCA
B4: chr5:145543945:145543946:-_ENSG00000133706_ENST00000545646|hu_mus|FALSE|FALSE (ssRNA)
RNA: GGGAGUUCUACAGUCCGACGAUCCUGAACGGCCAGUGGUGGGAAAUAAUCAAGCCAGUGCUCUGCUUCAGAAAACUUCACUAUGUCGUCAUCAGAGAGCCCAAGGGAUUUCAUAAUGUCCCACUGGUACUUAGAAGAUCCUGCCAACAGAGGAUUGAGCAUCA
B5: chr7:141445308:141445309:+_ENSG00000106028_ENST00000265304|hu_hu|hu_hu_hu_mus_False|28_98 (ssRNA)
RNA: GGGAGUUCUACAGUCCGACGAUCUAUGAUUGUUGUUGCUUGUCGCCUCACAUUGUUUUUAUCCAUGUACUCGCCAUAGUCCACUUUCCCUUCCACAAAUAUACGAGACCCCUUUUUCACAUACUGAUAUGCCACAUCUCUGAGCAACAGAGGAUUGAGCAUCA
B6: 39165641_39167405_4275_CDS_ENSMUSG00000037475_ENSMUST00000047037|mouse|control|control (ssRNA)
RNA: GGGAGUUCUACAGUCCGACGAUCUGAAGAGUCCUUGAGAUCGAUGAGACUGUCCUUUACUGUGGAGGAAUGUGAUGGAGAAGGAUGACUAUCAAUUUUGCGGCGUUUUUGUUCCCUGUCAGGCUCCGAGAUAUCUGAUCGGGGCAACAGAGGAUUGAGCAUCA
B7: chr11:87793471:87793472:-_ENSMUSG00000020483_ENSMUST00000020775|mus_mus|mus_mus_mus_hu_False|68_108 (ssRNA)
RNA: GGGAGUUCUACAGUCCGACGAUCUGGGGGCUGGGGAAAAAGAAUAAGCUGGAUCCCCCACCCCCCCACAGUGUCAACCCUACACGAGAGUUUUGAAGGCGACUCAUGAAAAUCAGCAGCUCAAACGGCAAUGACCACCCCACCCAACAGAGGAUUGAGCAUCA
B8: chr8:114060920:114060921:+_ENSMUSG00000033545_ENSMUST00000095176|mus_mus|FALSE|FALSE (ssRNA)
RNA: GGGAGUUCUACAGUCCGACGAUCCGGGUGGAGGUCUGGGCGAACAUAAAGGCGGAGGGUUGGGGUUGGGGAGAGUCACAAAAGAGCCCCGAGGGGAGAAAAAUGAAAAAAGGUGAGGGGGGGAAUCCUCAAAAAAAAUCCGCGCAACAGAGGAUUGAGCAUCA
B9: 11472005_11472125_940_CDS_ENSG00000105520_ENST00000251473|human|control|control (ssRNA)
RNA: GGGAGUUCUACAGUCCGACGAUCCUUGCAGGGGAAGGCGCGGCGCGCGGCGGCCACGAGGCUGGGACUGCCAGCGCAGGCACCCUGGUCAGUGACAAAGCGGUCGGGACCUGGCCGAUCCGGAGAAGGUGGCAGGCAGCCCAGCAACAGAGGAUUGAGCAUCA
B10: chr11:46405157:46405158:+_ENSG00000110492_ENST00000395566|hu_hu|hu_hu_hu_mus_False|28_98 (ssRNA)
RNA: GGGAGUUCUACAGUCCGACGAUCCCCUCCCCACUUUGGCUGGGGAGUGUGGGCGUGAGAGGACAGGCGUGAUUGACAGAGCUGACAGGAAGACAAAAGGCACUGGUGGGUCACAUCUUGGGCCUGUGGGAGAGGAGGGCUCCGCAACAGAGGAUUGAGCAUCA
B11: chr9:58044877:58044878:-_ENSMUSG00000051243_ENSMUST00000114144|mus_hu|FALSE|FALSE (ssRNA)
RNA: GGGAGUUCUACAGUCCGACGAUCUCCCAGAGGCUGGGAAGGGGGUGUUAGCACCAGACCCGAAAUGUCGCUGUCUUUGAAAACAACGAAAACAGGAAAAUCUGAGCGCGGAGCUGAAAGGCGCCCCAGGCACCGGGCUGGACUCAACAGAGGAUUGAGCAUCA
B12: chr8:114060920:114060921:+_ENSMUSG00000033545_ENSMUST00000095176|mus_hu|FALSE|FALSE (ssRNA)
RNA: GGGAGUUCUACAGUCCGACGAUCCCACUUCUCAGCAGCAGGGGGAGGGCUGGGCGAGCAUAAAGGGGGAGGGAGUCAAAAAGGAGACCCGGAGGGAGAAAAGGAAAAAAAGCAAAAGGAAAAAAGGAAAAAACCCGCGGGGCGCAACAGAGGAUUGAGCAUCA
B13: chr17:45760540:45760541:+_ENSG00000108424_ENST00000290158|hu_hu|motif|central (ssRNA)
RNA: GGGAGUUCUACAGUCCGACGAUCUUUCCCUAGAGUAAAAAAAACAAAAAACAAAACCAAAAAAAAAAAACAAAACAAAACCGGAAGAGCGUCUUUCCUCUGUGUGUGUGUUUUUUUUUUUUUUUUUUUUUUUUUUUUUACAUCCAACAGAGGAUUGAGCAUCA
B14: chr3:41267201:41267202:+_ENSG00000168036_ENST00000349496|hu_mus|motif|central (ssRNA)
RNA: GGGAGUUCUACAGUCCGACGAUCCAAGAAUUUCACGUUUGUUUUGUUGAGCAAAGCAACCAUUUUCUGCAGUCCACCAGCGGGGCGCACUGCCAUUUUAGCUCCUUCCUGAUGGAGCAGGAGAUUAUGCAGUGUCGUGAUGGCCAACAGAGGAUUGAGCAUCA
B15: chr17:15081082:15081083:+_ENSMUSG00000050088_ENSMUST00000052691|mus_mus|FALSE|FALSE (ssRNA)
RNA: GGGAGUUCUACAGUCCGACGAUCUGCUCCAGCAUAUUCAAGGGAUCAGAAGAGAAUUUCAAGCACCAGUUUCAAAAUGCUAAUCAAUAUCGUCCAGAGAACUGAUUCCUCCUCUUGGGCUGCCUCUUCUGGAGCGUAAGCCUGCAACAGAGGAUUGAGCAUCA
B16: 110847190_110847310_5644_3pUTR_ENSMUSG00000021700_ENSMUST00000167824|mouse|control|control (ssRNA)
RNA: GGGAGUUCUACAGUCCGACGAUCUAGUUGCUGAGGGGAACUGAAGAAUGAGGCAAUGCUGUUCUGUGGGGAUAGUGCUUUUAGAAUAUCCUUAAUCAUUUUUUUUUAAAAAACAUGUGGCAGUAUAAAAGGACUACACAAUGACAACAGAGGAUUGAGCAUCA
B17: chr6:31461392:31461393:+_ENSMUSG00000025609_ENSMUST00000026699|mus_mus|motif|central (ssRNA)
RNA: GGGAGUUCUACAGUCCGACGAUCACCUGACGGACACUAGAGGCUUUGGAUAACCAUGUCAUUUCAACAGUAAGACAAACGGUAGAGACAACCCCCACAGUCAAAAACCACAUAUAAAAAUUAGAAUUUGCUUAAUACAGAAAACAACAGAGGAUUGAGCAUCA
B18: chr13:113752066:113752067:+_ENSG00000126217_ENST00000375604|hu_mus|FALSE|FALSE (ssRNA)
RNA: GGGAGUUCUACAGUCCGACGAUCAGGGGAAGUGGGGCCUGCCCUGACGUGGAGAGGCAGCCAGUGCCUGAGUUGCUGAGGAUGACUGACAGCAUGGAGUUAUACAUUUUCUUUAAAAAUAAUAAAAAUAUCCUAAUUUAAUGACAACAGAGGAUUGAGCAUCA
B19: chr16:36085169:36085170:+_ENSMUSG00000075229_ENSMUST00000164916|mus_mus|FALSE|FALSE (ssRNA)
RNA: GGGAGUUCUACAGUCCGACGAUCCUUUAAUAACGUUAAGUCAUCCAGGUUCUUUUCUCUCUCUUCUCGGAGACUUUUUACUACUGCUGAGGUCUGGGCUAUACAGUUCUUUAUAACUCUGUCCCUACUGACAUGAGCUGCCAUCAACAGAGGAUUGAGCAUCA
B20: chr2:55200753:55200754:-_ENSG00000115310_ENST00000317610|hu_mus|FALSE|FALSE (ssRNA)
RNA: GGGAGUUCUACAGUCCGACGAUCUUGGAUUUUGGCCAUGGCAUCCUUAACGCUCUUGUUUGCAAGUCCUAGAUAAUGAUCUAUCUGCGCCUGAUGCCGUUCAUAUAUAACAGGAAUACUGAAGAGUGAGAUCAGAGCUAAAAUCAACAGAGGAUUGAGCAUCA
B21: chr2:203071915:203071916:-_ENSG00000116030_ENST00000392246|hu_mus|motif|central (ssRNA)
RNA: GGGAGUUCUACAGUCCGACGAUCCUAAGAGAUGGAGUGCCAGUAUUCAAUUUUCAUUUUGAACACCACAUUACAAAAGAACGGUUUUUAAAAAUAAAAAAGGAUUGAGGGAAAGGAAAAAUAAAAAAUAAAAAGAAUUAUCUACAACAGAGGAUUGAGCAUCA
B22: chr2:203071915:203071916:-_ENSG00000116030_ENST00000392246|hu_mus|FALSE|FALSE (ssRNA)
RNA: B21 RNA with G82U, G83A
B23: chr8:96496865:96496866:-_ENSMUSG00000031751_ENSMUST00000053766|mus_hu|motif|central (ssRNA)
RNA: GGGAGUUCUACAGUCCGACGAUCGCAGUCCAGUCAACACCAGAAGAGAUCAUACCUACAGUUAAAAUUUGCAGUGUUUCGGAGGGGAAGAGAAAUGUCACAUAGAAAGUAUUACAAAGAAGGAUUAAAUUUAUCAGCUGUCCACAACAGAGGAUUGAGCAUCA
B24: chr11:51935959:51935960:+_ENSMUSG00000020349_ENSMUST00000020608|mus_hu|FALSE|FALSE (ssRNA)
RNA: GGGAGUUCUACAGUCCGACGAUCGGUUCUGACAAUAACAAAGAACAACAUGGGGCUGAGAUUUGAGUAGGGAAUAAACUGAGUGCAGACAAAUCAUAUAAUUAAAUUAAACGGUAUCCCUGAAAAUAAAAAGAACAAUUUCAACAACAGAGGAUUGAGCAUCA
B25: chr3:100438856:100438857:+_ENSG00000114354_ENST00000490574|hu_hu|motif|central (ssRNA)
RNA: GGGAGUUCUACAGUCCGACGAUCAACAAAUAAUGUCAGUUUCAGUAUCCUACUGCACUGAAUUGCAAAGGAAAGGUCAGAACGGUCAAAAAUUGUUAUAAGAUCUCCAUCUUCAUCUUUAUACUUUAUUGUUACUUCAUCAUUCAACAGAGGAUUGAGCAUCA

The binders below were run against T1, UNK ZnF1-3 (assay: nsRBNS (natural sequence RNA bind-n-seq); RBNS binding buffer (assumed for nsRBNS): 25 mM Tris pH 7.5, 150 mM KCl, 3 mM MgCl2, 0.01% Triton X-100, 500 ug/ml BSA, 20 U/ml SUPERase-In, 4 C; UNK is unkempt and MSI1 is Musashi-1; names of the RNAs are library labels; protein concentration not given here; high values mean tight binding).

| Binder | binding signal [enrichment R] |
| --- | --- |
| B1 | 1.53 |
| B2 | 7.3 |
| B3 | 2.43 |
| B4 | 0.979 |
| B5 | 0.605 |
| B6 | 1.19 |
| B7 | 1.65 |
| B8 | 4.66 |
| B9 | 0.958 |
| B10 | 2.01 |
| B11 | 1.01 |
| B12 | 5.92 |
| B13 | 3.38 |
| B14 | 0.539 |
| B15 | 1.42 |
| B16 | 1.67 |
| B17 | 3.37 |
| B18 | 3.79 |
| B19 | 0.477 |
| B20 | 1.23 |
| B21 | 10.9 |
| B22 | 10.6 |
| B23 | 3.52 |
| B24 | 3.8 |
| B25 | 0.76 |
